Measured values as given in PubChem BioAssay (NCATS).
“And” between values parts separate entries of the source, which are not always exact repeats. Identical values can stand only once. Inconclusive results are not listed. A call without a number means that no potency is given here. The source holds several records for some structures; these can differ, active in one and inactive in another. The source made the active and inactive calls. Unless noted, the call rests on the fitted dose curve; in most records, active means well fitted curve in the direction sought with a large enough effect; inconclusive means small, poorly fitted or top-dose-only effect, or another doubt; inactive means no such curve, though single readings can be large; an effect the other way counts as inactive or inconclusive. Peptide text beside a SMILES is read from it.

Key:
[1] = Cellular Toxicity (caspase-3) NIH 3T3 (AID 666); conditions: NIH 3T3 caspase-3 activation, apoptosis/toxicity, 0% DMSO, 100% is 100 µM tamoxifen; series mostly up to 92.2 µM;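 further: caspase signal read after 16 h compound exposure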
Outline: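 Activity: caspase-3/7 induction, NIH 3T3 cells, 16 hr treatment at 37°C, luminescent Caspase-Glo detection; AC50 via Hill equation.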

[2] = Cellular Toxicity (caspase-3) Renal Proximal Tubule (AID 667); conditions: renal proximal tubule cells, primary cells freshly taken from rat, solvent-only wells 0%, staurosporine 100%; series mostly up to 91.7 µM;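 further: cells exposed to compound for 16 hours at 37 °C before detection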
Outline: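 Primary rat proximal tubule cells, 1000/well, 5 h plating at 37 °C, then compound 16 h at 37 °C. Caspase-Glo 3/7 reagent, 1 h RT, luminescence. Normalized to DMSO (basal) and 10 uM staurosporine (100%); Hill-fit AC50.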

[3] = Confirmation and Secondary Assay for Modulators of Hemoglobin Beta Chain Splicing at IVS2 654 locus (AID 910); conditions: HeLa EGFP-654 splicing reporter, GFP fluorescence, 48 h; series mostly up to 46.1 µM;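 further: HeLa cells stably carrying EGFP split by mutant beta-globin IVS2-654 intron; per-well total GFP intensity by laser scanning cytometry after 2-day treatment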;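 further: potency means the concentration at half of the fitted maximal effect; potency of activators that raise GFP signal by restoring correct splicing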
Outline: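 Readout: per-well total peak green fluorescence (488 nm ex, 500–520 nm em) from objects 5–250 µm, reflecting correct splicing of an EGFP-654 reporter. Compounds were applied for 2 days at 37 °C to overnight-plated HeLa EGFP-654 cells; controls were DMSO and 500 nM IVS2-654 PNA.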

[4] = molecular target: Guanine nucleotide-binding protein G(i) subunit alpha-1 (Homo sapiens) (UniProt P63096); experiment: qHTS Assay for Inhibitors of RGS12 GoLoco Motif Activity (Green Fluorophore) (AID 879); conditions: Galphai1/FITC-RGS12 GoLoco peptide, fluorescence polarization; series mostly up to 57.1 µM;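 further: negative values mean loss of peptide binding seen as reduced polarization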
Outline: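 A drop in FITC polarization marked displacement of the FITC-tagged RGS12 GoLoco peptide (10 nM) from Gαi1 (50 nM). Compounds were incubated 10 min at room temperature in Tris pH 7.5 buffer containing 150 mM NaCl, 0.1 mM GDP and 0.05% NP40; unlabeled peptide titration served as control.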

[5] = molecular target: Cytochrome P450 3A4 (Homo sapiens) (UniProt P08684); experiment: qHTS Assay for Inhibitors and Substrates of Cytochrome P450 3A4 (AID 884); conditions: recombinant CYP3A4, Luciferin-PPXE luminescence; series mostly up to 57.1 µM; further: nearly all actives have a fitted effect of over 50% in size; further: potency means the concentration at half of the fitted maximal effect
Outline: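 Luminescent readout of luciferin produced by CYP3A4 (20 nM) dealkylation of Luciferin-PPXE, 25 uM (its KM). NADPH-driven reaction ran 60 min at RT after 10 min compound preincubation; data scaled to 57 uM ketoconazole as 100% inhibition.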

[6] = molecular target: Cytochrome P450 3A4 (Homo sapiens) (UniProt P08684); experiment: qHTS Assay for Activators of Cytochrome P450 3A4 (AID 885); conditions: recombinant CYP3A4, Luciferin-PPXE luminescence, 60 min; series mostly up to 57.1 µM; further: nearly all actives have a fitted effect of over 65% in size
Outline: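 Human CYP3A4 dealkylates Luciferin-PPXE to luciferin, which luciferase detection converts to light. Substrate was at its KM (25uM), buffer 200mM KPO4, reaction 60 min at RT.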

[7] = qHTS Assay for Identification of Small Molecule Agonists for Hypoxia Response Element Signaling Pathway (AID 914; active means well fitted activation curve with a large enough effect in the signal ratio, with a control signal flat, not every such curve was filed as active; the % refers to the signal ratio); conditions: ME-180 (cervical carcinoma) HRE-bla reporter, beta-lactamase ratio, CoCl2, 17 h; stronger effect = higher value
Outline: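 Reporter activity (beta-lactamase, CCF4 460nm/530nm ratio) in HRE-bla ME-180 cells is recorded after 17 h compound exposure with EC50 CoCl2 at 37 degrees Celsius. AC50 values come from titration data.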

[8] = molecular target: Cytochrome P450 2C9 (Homo sapiens) (UniProt P11712); experiment: qHTS Assay for Inhibitors and Substrates of Cytochrome P450 2C9 (AID 883); conditions: recombinant CYP2C9, luciferin-H luminescence, 60 min; series mostly up to 57.1 µM; further: nearly all actives have a fitted effect of over 60% in size; further: potency means the concentration at half of the fitted maximal effect
Outline: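 Luminescent read-out of deoxyluciferin hydroxylation, normalized to 57uM sulphaphenazole (AC100). Reaction: 10nM enzyme, 100uM Luciferin-H (equal to KM), 25mM KPO4, 10 min compound preincubation, then 60 min with NADPH regeneration, both at 37C.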

[9] = molecular target: Cytochrome P450 2C19 (Homo sapiens) (UniProt P33261); experiment: qHTS Assay for Inhibitors and Substrates of Cytochrome P450 2C19 (AID 899); conditions: recombinant CYP2C19, luciferin-H EGE luminescence; series mostly up to 57.1 µM; further: nearly all actives have a fitted effect of over 60% in size; further: potency means the concentration at half of the fitted maximal effect
Outline: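 Luminescence readout of luciferin formed from 10uM Luciferin-H EGE (KM level) by 5 nM CYP2C19 in 50mM KPO4. 60 min NADPH-driven reaction at 37C after 10 min compound preincubation; data scaled to 57uM ketoconazole inhibition.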

[10] = qHTS Assay for Identification of Small Molecule Antagonists for NFkB Signaling Pathway (AID 895; active means well fitted inhibition curve with a large enough effect in the signal ratio, with a control signal flat, not every such curve was filed as active; the % refers to the signal ratio; further: potency means the concentration at half of the fitted maximal effect); conditions: NFkB beta-lactamase reporter cells, FRET ratio 460/530, stimulated with 10 pM TNF alpha; series mostly up to 38.3 µM
Outline: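 Beta-lactamase reporter read-out (460 and 530 nm emission ratio, 405 nm excitation, 2 hrs substrate loading RT) after 5 hr stimulation with 10 pM TNF alpha in compound-treated NFkB-bla ME-180 cells in low-serum medium.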

Sequence of Cytochrome P450 3A4 (Homo sapiens) (P08684 whole entry, looked up): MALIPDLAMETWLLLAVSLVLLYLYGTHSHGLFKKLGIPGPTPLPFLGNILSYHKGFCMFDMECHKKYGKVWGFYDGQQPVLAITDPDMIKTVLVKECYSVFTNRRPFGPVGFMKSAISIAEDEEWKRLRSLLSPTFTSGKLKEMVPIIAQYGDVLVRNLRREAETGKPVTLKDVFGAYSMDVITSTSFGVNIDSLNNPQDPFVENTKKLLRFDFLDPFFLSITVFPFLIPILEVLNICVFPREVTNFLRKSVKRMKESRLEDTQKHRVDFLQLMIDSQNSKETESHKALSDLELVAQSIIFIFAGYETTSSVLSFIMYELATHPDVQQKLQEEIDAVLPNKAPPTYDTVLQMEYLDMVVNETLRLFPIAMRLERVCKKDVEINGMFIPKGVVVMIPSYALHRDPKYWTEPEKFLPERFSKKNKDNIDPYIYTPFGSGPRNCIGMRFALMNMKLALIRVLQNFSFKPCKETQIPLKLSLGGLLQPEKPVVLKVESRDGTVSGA
Sequence of Guanine nucleotide-binding protein G(i) subunit alpha-1 (Homo sapiens) (P63096 whole entry, looked up): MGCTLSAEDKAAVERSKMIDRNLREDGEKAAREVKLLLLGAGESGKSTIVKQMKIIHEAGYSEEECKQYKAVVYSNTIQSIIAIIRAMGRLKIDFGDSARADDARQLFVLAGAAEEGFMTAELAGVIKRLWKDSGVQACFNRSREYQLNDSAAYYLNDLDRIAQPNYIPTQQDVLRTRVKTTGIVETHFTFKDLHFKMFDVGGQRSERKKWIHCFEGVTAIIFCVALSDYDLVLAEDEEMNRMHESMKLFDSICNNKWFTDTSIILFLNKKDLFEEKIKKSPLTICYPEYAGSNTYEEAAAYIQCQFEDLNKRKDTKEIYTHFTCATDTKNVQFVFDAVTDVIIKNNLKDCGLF
Sequence of Cytochrome P450 2C19 (Homo sapiens) (P33261 whole entry, looked up): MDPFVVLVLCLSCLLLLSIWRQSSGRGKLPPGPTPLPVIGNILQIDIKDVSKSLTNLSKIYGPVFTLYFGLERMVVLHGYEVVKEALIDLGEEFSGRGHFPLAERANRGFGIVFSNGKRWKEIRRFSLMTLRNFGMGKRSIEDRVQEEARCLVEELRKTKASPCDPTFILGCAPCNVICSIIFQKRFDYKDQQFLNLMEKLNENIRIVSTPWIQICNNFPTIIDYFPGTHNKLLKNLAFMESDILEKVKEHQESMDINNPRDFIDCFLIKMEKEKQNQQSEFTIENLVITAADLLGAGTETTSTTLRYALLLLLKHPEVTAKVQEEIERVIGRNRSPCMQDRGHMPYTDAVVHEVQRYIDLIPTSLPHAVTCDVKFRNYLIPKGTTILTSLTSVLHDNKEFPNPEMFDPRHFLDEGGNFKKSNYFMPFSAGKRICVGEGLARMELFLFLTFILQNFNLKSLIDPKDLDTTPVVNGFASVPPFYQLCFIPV
Sequence of Cytochrome P450 2C9 (Homo sapiens) (P11712 whole entry, looked up): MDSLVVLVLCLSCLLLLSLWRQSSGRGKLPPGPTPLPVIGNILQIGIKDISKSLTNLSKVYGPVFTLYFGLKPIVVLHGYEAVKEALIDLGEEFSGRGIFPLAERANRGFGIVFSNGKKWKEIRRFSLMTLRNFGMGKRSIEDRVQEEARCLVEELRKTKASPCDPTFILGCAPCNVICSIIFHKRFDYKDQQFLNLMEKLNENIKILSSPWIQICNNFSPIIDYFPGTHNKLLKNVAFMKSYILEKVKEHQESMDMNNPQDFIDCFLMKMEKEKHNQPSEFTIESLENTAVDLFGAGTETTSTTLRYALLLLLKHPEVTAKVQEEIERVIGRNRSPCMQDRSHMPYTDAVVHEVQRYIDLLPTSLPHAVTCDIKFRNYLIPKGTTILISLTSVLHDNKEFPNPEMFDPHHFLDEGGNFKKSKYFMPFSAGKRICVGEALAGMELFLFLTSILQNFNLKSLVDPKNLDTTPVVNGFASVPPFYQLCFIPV

COc1c2occc2cc2ccc(=O)oc12
outcome [1]: inactive
outcome [2]: inactive
Potency [3]: inactive

O=Nc1c(-c2c(O)[nH]c3cc(Br)ccc23)[nH]c2ccccc12
outcome [4]: inactive
outcome [6]: inactive

NS(=O)(=O)c1cc(C(=O)O)c(NCc2ccco2)cc1Cl
outcome [1]: inactive
outcome [2]: inactive
Potency [3]: inactive
activation [7]: -15.7% (inactive)

O=C1NC(=O)C(c2ccccc2[N+](=O)[O-])=C1Nc1ccc(O)c(Cl)c1
outcome [4]: inactive
outcome [6]: inactive

Nc1ccc(S(N)(=O)=O)cc1
outcome [1]: inactive
outcome [2]: inactive
Potency [3]: inactive

Nc1nc(OCc2ccccc2)c2[nH]cnc2n1
outcome [4]: inactive

O=c1c(O)c(-c2ccc(O)cc2O)oc2cc(O)cc(O)c12
outcome [4]: inactive
Potency [8]: 10 µM (active)
Potency [9]: inactive
Potency [3]: inactive

COC(=O)[C@H](Cc1ccccc1)NC(=O)[C@@H](N)CC(=O)O (H-Asp-Phe-OMe)
outcome [1]: inactive
outcome [2]: inactive
Potency [5]: inactive

CCCCC(CC)COC(=O)C(C#N)=C(c1ccccc1)c1ccccc1 (configuration not stated)
outcome [1]: inactive
outcome [2]: inactive
Potency [5]: inactive

Cc1nc2n(c(=O)c1CCN1CCC(c3noc4cc(F)ccc34)CC1)CCCC2
outcome [4]: inactive
outcome [8]: inactive
Potency [10]: inactive
outcome [9]: inactive

C[C@H](Cc1ccc(O)c(O)c1)[C@@H](C)Cc1ccc(O)c(O)c1
outcome [4]: inactive
Potency [8]: 1.58 µM (active)
Potency [5]: inactive
Potency [10]: 7.94 µM (active)
Potency [9]: 6.31 µM (active)

Oc1ccc(-c2nc(-c3ccc(F)cc3)c(-c3ccncc3)[nH]2)cc1
outcome [4]: inactive
Potency [8]: 7.94 µM (active)
Potency [9]: 0.794 µM (active)

Cc1cccc(C#Cc2ccccc2)n1
outcome [4]: inactive
Potency [8]: inactive and 10 µM (active)
outcome [6]: inactive
Potency [9]: inactive and 7.94 µM (active)

O=c1cc(N2CCOCC2)oc2c(-c3ccccc3)cccc12
outcome [4]: inactive
outcome [6]: inactive

CC1(C)C(=O)N(CCN2CCC(C(=O)c3ccc(F)cc3)CC2)c2ccccc21
outcome [4]: inactive
Potency [8]: inactive
outcome [6]: inactive

O=c1c(O)c(-c2cc(O)c(O)c(O)c2)oc2cc(O)cc(O)c12
outcome [4]: inactive
outcome [6]: inactive

Cc1ccc(C)c(OCCCC(C)(C)C(=O)O)c1
outcome [1]: inactive
outcome [2]: inactive
Potency [8]: 6.31 µM (active)
Potency [5]: inactive
Potency [3]: inactive

COc1ccccc1N1CCN(CCN(C(=O)C2CCCCC2)c2ccccn2)CC1
outcome [4]: inactive
Potency [5]: 3.98 µM (active)
outcome [6]: inactive
Potency [10]: inactive

CCCc1cc(=O)[nH]c(=S)[nH]1
outcome [1]: inactive
outcome [2]: inactive
Potency [5]: inactive
Potency [9]: inactive
Potency [3]: inactive

CCc1nc(N)nc(N)c1-c1ccc(Cl)cc1
outcome [1]: inactive
outcome [2]: inactive
outcome [8]: inactive
outcome [9]: inactive
Potency [3]: inactive

CS(=O)(=O)OCCCCOS(C)(=O)=O
outcome [1]: inactive
outcome [2]: inactive
Potency [5]: inactive
Potency [3]: inactive

NC(=NCc1ccccc1)NC(=O)c1nc(Cl)c(N)nc1N
outcome [4]: inactive
Potency [5]: inactive
Potency [3]: inactive

CC(=O)Nc1ccc(O)cc1
outcome [1]: inactive
outcome [2]: inactive
outcome [8]: inactive
outcome [9]: inactive

c1ccc2[nH]c(-c3cscn3)nc2c1
outcome [2]: inactive
Potency [3]: inactive
activation [7]: -2.82% (inactive)

NNc1nncc2ccccc12
outcome [4]: inactive
outcome [6]: inactive
Potency [10]: inactive
Potency [3]: inactive

NCCCCNCCCN
outcome [4]: inactive
Potency [5]: inactive
Potency [10]: inactive
Potency [3]: inactive

CC(C)c1ccc2c(c1)c(SC(C)(C)C)c(CC(C)(C)C(=O)O)n2Cc1ccc(Cl)cc1
outcome [4]: inactive
outcome [6]: inactive

O=C(CCc1ccc(O)cc1)c1c(O)cc(O)cc1O
outcome [4]: inactive
Potency [8]: 2.51 µM (active)
Potency [5]: 2 µM (active) and 15.8 µM (active)
outcome [6]: inactive
Potency [9]: 3.98 µM (active)
Potency [3]: inactive

Cc1cc(O)c2c(c1)C(=O)c1cc(O)cc(O)c1C2=O
outcome [2]: inactive
outcome [4]: inactive
Potency [8]: 3.98 µM (active)

CCN(CC)C(=S)SSC(=S)N(CC)CC
outcome [4]: inactive
Potency [8]: 2.51 µM (active) and 398 nM (active)
outcome [6]: inactive
Potency [10]: 7.08 µM (active)
Potency [3]: inactive

CN(C)c1ccc2nc3ccc(=[N+](C)C)cc-3sc2c1
outcome [1]: inactive
outcome [2]: inactive

CNC[C@H](O)c1ccc(O)c(O)c1
outcome [4]: inactive

O=c1oc2cc(O)ccc2s1
Potency [5]: inactive
Potency [3]: inactive

CC1(C)NC(=O)N(c2ccc([N+](=O)[O-])c(C(F)(F)F)c2)C1=O
outcome [4]: inactive
outcome [6]: inactive
Potency [9]: 7.94 µM (active) and 126 nM (active) and 251 nM (active)
Potency [3]: inactive

CN1CCC(=C2c3ccccc3CCc3sccc32)CC1
Potency [3]: inactive

CC1Cc2ccccc2N1NC(=O)c1ccc(Cl)c(S(N)(=O)=O)c1 (configuration not stated)
Potency [5]: inactive
Potency [3]: inactive

O=C(O)c1cn(-c2ccc(F)cc2)c2cc(N3CCNCC3)c(F)cc2c1=O
Potency [5]: inactive
Potency [3]: inactive

Cc1ncc([N+](=O)[O-])n1CC(C)O (configuration not stated)
Potency [5]: inactive
Potency [3]: inactive

O=C1c2ccccc2-c2n[nH]c3cccc1c23
Potency [8]: inactive
Potency [5]: 3.98 µM (active)
outcome [6]: inactive
Potency [9]: inactive

Nc1nc(Cl)nc2c1ncn2[C@H]1C[C@H](O)[C@@H](CO)O1
Potency [5]: inactive
Potency [3]: inactive

O=C(O)c1cc(=O)c2c(OCC(O)COc3cccc4oc(C(=O)O)cc(=O)c34)cccc2o1
Potency [5]: inactive
Potency [3]: inactive

CCOC(=O)C1=C(O)C(=O)N(Cc2ccccc2)C1
Potency [8]: 3.98 µM (active)
outcome [6]: inactive

C[C@@H](N)C1CCC(C(=O)Nc2ccncc2)CC1 (some centres not stated)
Potency [5]: 15.8 µM (active)
outcome [6]: inactive

Cc1cc2cc3c(C)cc(=O)oc3c(C)c2o1
Potency [5]: 3.98 µM (active)
outcome [6]: inactive
Potency [3]: inactive

COC(=O)C1=C(C)NC(C)=C(C(=O)OC(C)C)C1c1cccc2nonc12 (configuration not stated)
outcome [6]: inactive

CN(C)CCc1c[nH]c2ccc(Cn3cncn3)cc12
Potency [5]: inactive
Potency [3]: inactive

Cc1cccc(CN2CCN(C(c3ccccc3)c3ccc(Cl)cc3)CC2)c1 (configuration not stated)
outcome [6]: inactive
Potency [3]: inactive

S=c1nc[nH]c2nc[nH]c12
Potency [5]: inactive
Potency [3]: 3.16 µM (active)

Cc1c(OCC(F)(F)F)ccnc1CS(=O)c1nc2ccccc2[nH]1 (configuration not stated)
outcome [4]: inactive
outcome [6]: inactive
Potency [9]: 1.26 µM (active)
Potency [3]: inactive

Cc1cc2c(s1)Nc1ccccc1N=C2N1CCN(C)CC1
Potency [5]: inactive
Potency [3]: inactive

Cc1cc(C2CCCCC2)n(O)c(=O)c1
Potency [5]: inactive
Potency [3]: inactive

O=C(NCCO[N+](=O)[O-])c1cccnc1
Potency [8]: 2 µM (active)
Potency [9]: 3.98 µM (active)

O=C(c1ccccc1)c1ccc2n1CCC2C(=O)O (configuration not stated)
Potency [5]: inactive
Potency [3]: inactive

COc1ccc2cc([C@H](C)C(=O)O)ccc2c1
outcome [4]: inactive
Potency [10]: inactive

Cc1cc(=O)oc2cc(O)ccc12
Potency [8]: inactive

Nc1cc(C(Cl)=C(Cl)Cl)c(S(N)(=O)=O)cc1S(N)(=O)=O
Potency [3]: inactive

O=c1ccc2ccc(O)c(O)c2o1
outcome [4]: inactive
Potency [10]: inactive

O=C(O)c1cccnc1Nc1cccc(C(F)(F)F)c1
outcome [4]: inactive
outcome [6]: inactive
Potency [9]: inactive
Potency [3]: inactive

Cc1ccc(S(=O)(=O)NC(=O)NN2CC3CCCC3C2)cc1 (configuration not stated)
Potency [5]: inactive
Potency [3]: inactive

CCN(CCO)CCCC(C)Nc1ccnc2cc(Cl)ccc12 (configuration not stated)
Potency [3]: inactive

O=C(NC(Cc1cc(=O)[nH]c2ccccc12)C(=O)O)c1ccc(Cl)cc1 (configuration not stated)
Potency [5]: inactive
Potency [3]: inactive

O=C1c2c(O)cc(O)cc2OC(c2ccc(O)c(O)c2)C1O (configuration not stated)
outcome [6]: inactive

CN1C(C(=O)Nc2ccccn2)=C(O)c2sccc2S1(=O)=O
Potency [5]: inactive
Potency [3]: inactive
activation [7]: -9.7% (inactive)

CCCOc1ccc2nc(NC(=O)OC)[nH]c2c1
Potency [5]: inactive
Potency [3]: inactive
